PubChem BioAssay (NCATS)
A number with no mark means an inactive call. Inconclusive results are not listed. Activity calls are given as the source filed them. Unless noted, calls come from the whole dose curve; as a rule, active = well fitted curve in either direction with a large enough effect (not every such curve was filed as active); inconclusive = small, poorly fitted or top-dose-only effect, or another doubt; inactive = flat fitted curve, though single readings scatter. Residues, ends and D or L forms follow the SMILES beside them.

How the values were obtained:
[1] = target: Lysosomal acid glucosylceramidase (Homo sapiens) (UniProt P04062); assay: Glucocerebrosidase-p2 (AID 348; in the data active = potency below about 10 µM; note: potency is the fitted concentration of half-maximal effect); conditions: purified GBA, blue fluorogenic substrate, 40 min
How it was run: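 Compounds titrated from 0.6 nM upwards against 0.2 nM enzyme in pH 5.9 citric acid/KH2PO4, taurocholate, tween-20; blue fluorogenic substrate 80 uM, 40 min room temperature, stopped and read Ex 365/Em 440 for AC50.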

[2] = AP1 Signaling Pathway (AID 357); conditions: ME-180 AP-1-bla reporter, EGF-induced, beta-lactamase ratio, 5 h; at 7.69 µM (top of the series) unless noted;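 note: ME-180 reporter cells stimulated with EGF at its EC50 level; % is set by controls: 0 for no effect and ±100 for the full control effect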
How it was run: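 A ratiometric CCF4 readout (405 nm excitation; 460 and 530 nm emission) quantified AP-1-driven beta-lactamase in ME-180 cells after 5 h with compound and EC50 EGF; AC50 values were derived for activators and inhibitors.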

[3] = target: Cytochrome P450 1A2 (Homo sapiens) (UniProt P05177); assay: p450-cyp1a2 (AID 410; calls by dose curve; note: potency is the fitted concentration of half-maximal effect;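 for activity change, negative = inhibition: -100% = full effect of reference inhibitor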); conditions: recombinant CYP1A2, luciferin-ME demethylation, luminescence; series mostly up to 11.4 µM
How it was run: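 Inhibition was calculated relative to 57 uM furafylline (full inhibition). The reaction used human CYP1A2 at 20nM with Luciferin-ME at its Km, 100uM, driven by an NADPH-regenerating system for 60 min at room temperature.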

[4] = NFAT Signaling Pathway (AID 444); conditions: Jurkat NFAT-bla M1, carbachol, beta-lactamase ratio, 5 h; at 7.69 µM (top of the series) unless noted;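 note: carbachol stimulus at about its EC50 of 1 µM final; % is set by controls: 0 for no effect and ±100 for the full control effect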
How it was run: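 Read-out: CCF4 FRET ratio (460 nm/530 nm) after 1 h RT dye loading, used for %activity and AC50 from titration series. Cells: Jurkat NFAT-β-lactamase/M1 line, treated with compound plus 1 uM carbachol for 5 h, 37 °C.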

[5] = Stat Signaling Pathway (AID 446); conditions: ME-180 (cervical carcinoma) SIE beta-lactamase reporter, IL-6 stimulated, 5 h; at 7.69 µM (top of the series) unless noted;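 note: ME-180 cervical cancer cells given 40 pM IL-6 alongside compound; SIE-controlled beta-lactamase reporter measured as 460/530 nm FRET emission ratio; % is set by controls: 0 for no effect and ±100 for the full control effect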
How it was run: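 IL-6/STAT signaling read in ME-180 cells via an SIE beta-lactamase reporter. Stimulus was 40 pM IL-6 (its AC50) for 5 hrs, so both activation and inhibition register.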

[6] = target: Glucocorticoid receptor (Homo sapiens) (UniProt P04150); assay: GR-GFP Redistribution (AID 450;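 active = compounds whose dose series gives a full or clear partial fitted curve of increased nuclear translocation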; note: potency is the fitted concentration of half-maximal effect); conditions: U2OS GR-GFP nuclear translocation, laser cytometry, 2 h
[7] = target: Glucocorticoid receptor (Homo sapiens) (UniProt P04150); assay: GR-EFC Redistribution (AID 451; calls by dose curve; note: potency is the fitted concentration of half-maximal effect); conditions: CHO-K1 GR-EFC translocation, beta-gal luminescence, 2 h
How it was run: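 Translocation of GR-ED fusion to nuclear EA restores b-gal, read by luminescence after 1 h room-temperature detection. Engineered CHO-K1 biosensor cells, 1,000/well, exposed 2 h at 37 C to titrations up to 46 uM final.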

[8] = target: Mitogen-activated protein kinase 10 (Mus musculus) (UniProt Q61831); assay: JNK3 AlphaScreen Assay (AID 530); conditions: JNK3 lysate, c-Jun phosphorylation; series mostly up to 11.4 µM;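 note: kinase came from lysate of stimulated human HepG2 cells; signal reports phosphorylation of biotinylated GST-cJun 1-79 at Ser73 with 10 µM ATP; % is set by controls: 0 for no effect and ±100 for the full control effect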
How it was run: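 Room-temperature AlphaScreen kinase assay; pre-activated HepG2 lysate as JNK3 source, biotin-GST-cJun(1-79) substrate, 10 uM ATP, compound 15 min preincubation.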

[9] = target: 3',5'-cyclic-AMP phosphodiesterase 4B (Homo sapiens) (UniProt Q07343); assay: qHTS Assay for Inhibitors of PDE-IV (AID 607; active = well fitted activation curve with a large enough effect in the main read-out, with a control signal flat, not every such curve was filed as active; note: % of control where 0% means no effect); conditions: HEK293 ACTOne CNG channel cells, membrane potential fluorescence; series mostly up to 22.9 µM
How it was run: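 Live HEK293 cells with a modified cyclic nucleotide-gated (CNG) channel report intracellular cAMP via membrane-potential dye fluorescence (ex 535/em 590 nm). Endogenous PDE-IV was targeted. Compounds were tested at up to 22.9 uM final; RO 20-1724 100 uM served as control.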

[10] = target: Cytochrome P450 2C9 (Homo sapiens) (UniProt P11712); assay: qHTS Assay for Inhibitors and Substrates of Cytochrome P450 2C9 (AID 883; active = well fitted curve in the direction sought with a large enough effect; an effect the other way counts as inactive or inconclusive; note: % is set by controls: 0 for no effect and ±100 for the full control effect; nearly all actives have a fitted effect of over 60% in size); conditions: recombinant CYP2C9, luciferin-H luminescence, 60 min; series mostly up to 11.4 µM
How it was run: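 Turnover of Luciferin-H (100uM, KM) by 10nM human CYP2C9 was measured over 60 min at 37C with NADPH regeneration; inhibitors and some substrates reduce luminescence. Data normalized to sulphaphenazole 57uM.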

[11] = target: Cytochrome P450 3A4 (Homo sapiens) (UniProt P08684); assay: qHTS Assay for Inhibitors and Substrates of Cytochrome P450 3A4 (AID 884; active = well fitted curve in the direction sought with a large enough effect; an effect the other way counts as inactive or inconclusive; note: potency is the fitted concentration of half-maximal effect; nearly all actives have a fitted effect of over 50% in size); conditions: recombinant CYP3A4, Luciferin-PPXE luminescence; series mostly up to 57.1 µM
How it was run: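 20 nM human CYP3A4 with 25 uM Luciferin-PPXE (at KM) in 200 mM KPO4, preincubated 10 min with compound; NADPH regeneration started a 60 min RT reaction. Luciferin detected by luminescence, normalized to 57 uM ketoconazole as full inhibition.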

[12] = target: Cytochrome P450 3A4 (Homo sapiens) (UniProt P08684); assay: qHTS Assay for Activators of Cytochrome P450 3A4 (AID 885; active = well fitted curve in the direction sought with a large enough effect; an effect the other way counts as inactive or inconclusive; note: nearly all actives have a fitted effect of over 65% in size); conditions: recombinant CYP3A4, Luciferin-PPXE luminescence, 60 min; series mostly up to 11.4 µM
How it was run: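 Quantitative HTS format: compounds preincubated with 20nM human CYP3A4 and Luciferin-PPXE substrate at KM, reaction started by NADPH regeneration, stopped after 60 min, luciferase luminescence read 20 min later.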

Chain of Cytochrome P450 2C9 (Homo sapiens) (P11712 whole entry, looked up): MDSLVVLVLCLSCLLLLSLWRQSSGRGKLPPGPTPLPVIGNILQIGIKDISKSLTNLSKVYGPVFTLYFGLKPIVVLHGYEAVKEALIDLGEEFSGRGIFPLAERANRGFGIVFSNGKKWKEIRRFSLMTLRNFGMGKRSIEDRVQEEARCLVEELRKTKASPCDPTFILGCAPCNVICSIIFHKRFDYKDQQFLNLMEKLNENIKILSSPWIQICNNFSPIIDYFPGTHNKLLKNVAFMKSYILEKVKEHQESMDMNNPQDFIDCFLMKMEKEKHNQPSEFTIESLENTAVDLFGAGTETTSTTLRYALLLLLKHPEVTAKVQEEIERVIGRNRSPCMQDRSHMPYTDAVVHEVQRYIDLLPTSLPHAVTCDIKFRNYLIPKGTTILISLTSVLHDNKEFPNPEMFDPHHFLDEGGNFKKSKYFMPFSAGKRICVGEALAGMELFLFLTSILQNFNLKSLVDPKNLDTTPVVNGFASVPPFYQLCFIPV
Chain of 3',5'-cyclic-AMP phosphodiesterase 4B (Homo sapiens) (Q07343 whole entry, looked up): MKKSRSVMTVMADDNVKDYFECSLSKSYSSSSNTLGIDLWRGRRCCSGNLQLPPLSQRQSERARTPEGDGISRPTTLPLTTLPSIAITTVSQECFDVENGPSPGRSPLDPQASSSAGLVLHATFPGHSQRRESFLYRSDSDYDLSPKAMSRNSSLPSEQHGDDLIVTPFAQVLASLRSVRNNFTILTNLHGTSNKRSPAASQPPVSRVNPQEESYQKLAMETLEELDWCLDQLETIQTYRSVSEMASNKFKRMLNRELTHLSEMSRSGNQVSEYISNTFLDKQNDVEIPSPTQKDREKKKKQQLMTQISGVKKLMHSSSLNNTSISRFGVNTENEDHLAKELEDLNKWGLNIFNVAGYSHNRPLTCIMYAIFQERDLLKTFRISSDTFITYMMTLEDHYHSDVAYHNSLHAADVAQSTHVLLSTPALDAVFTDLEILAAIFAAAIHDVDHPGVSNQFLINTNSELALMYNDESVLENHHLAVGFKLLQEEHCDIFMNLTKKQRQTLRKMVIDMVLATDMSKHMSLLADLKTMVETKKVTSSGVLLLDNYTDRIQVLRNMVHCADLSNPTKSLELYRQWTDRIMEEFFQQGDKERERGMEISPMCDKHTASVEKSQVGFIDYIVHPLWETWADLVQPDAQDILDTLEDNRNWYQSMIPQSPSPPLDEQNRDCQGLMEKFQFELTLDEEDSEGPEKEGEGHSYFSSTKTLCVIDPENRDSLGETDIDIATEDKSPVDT
Chain of Cytochrome P450 1A2 (Homo sapiens) (P05177 whole entry, looked up): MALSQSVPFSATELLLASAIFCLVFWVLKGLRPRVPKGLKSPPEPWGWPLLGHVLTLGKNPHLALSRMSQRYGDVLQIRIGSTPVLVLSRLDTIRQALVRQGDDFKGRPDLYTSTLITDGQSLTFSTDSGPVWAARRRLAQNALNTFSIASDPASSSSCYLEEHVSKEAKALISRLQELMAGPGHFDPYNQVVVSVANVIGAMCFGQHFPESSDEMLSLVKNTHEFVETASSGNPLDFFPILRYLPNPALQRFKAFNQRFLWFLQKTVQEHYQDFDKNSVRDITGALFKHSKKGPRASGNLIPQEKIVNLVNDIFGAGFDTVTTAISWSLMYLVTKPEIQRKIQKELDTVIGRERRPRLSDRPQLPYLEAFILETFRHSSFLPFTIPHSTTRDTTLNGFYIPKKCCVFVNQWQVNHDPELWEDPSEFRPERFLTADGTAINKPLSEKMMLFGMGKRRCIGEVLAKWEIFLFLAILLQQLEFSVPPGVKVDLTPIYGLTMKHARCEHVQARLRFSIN
Chain of Lysosomal acid glucosylceramidase (Homo sapiens) (P04062 whole entry, looked up): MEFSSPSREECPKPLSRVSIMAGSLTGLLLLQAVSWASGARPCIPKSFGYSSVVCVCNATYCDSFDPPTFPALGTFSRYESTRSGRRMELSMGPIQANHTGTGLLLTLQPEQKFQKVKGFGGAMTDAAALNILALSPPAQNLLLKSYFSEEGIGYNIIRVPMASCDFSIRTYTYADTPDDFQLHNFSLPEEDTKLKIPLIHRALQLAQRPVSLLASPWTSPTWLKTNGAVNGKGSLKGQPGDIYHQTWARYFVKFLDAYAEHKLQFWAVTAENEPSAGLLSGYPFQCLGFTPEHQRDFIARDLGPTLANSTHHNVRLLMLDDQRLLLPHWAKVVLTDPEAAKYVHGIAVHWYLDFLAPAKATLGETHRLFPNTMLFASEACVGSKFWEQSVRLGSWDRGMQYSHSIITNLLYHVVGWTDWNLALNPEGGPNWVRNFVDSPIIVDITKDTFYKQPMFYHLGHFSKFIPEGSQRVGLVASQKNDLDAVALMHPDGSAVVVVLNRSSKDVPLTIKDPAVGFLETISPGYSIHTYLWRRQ
Chain of Glucocorticoid receptor (Homo sapiens) (P04150 whole entry, looked up, the tested form may be a part): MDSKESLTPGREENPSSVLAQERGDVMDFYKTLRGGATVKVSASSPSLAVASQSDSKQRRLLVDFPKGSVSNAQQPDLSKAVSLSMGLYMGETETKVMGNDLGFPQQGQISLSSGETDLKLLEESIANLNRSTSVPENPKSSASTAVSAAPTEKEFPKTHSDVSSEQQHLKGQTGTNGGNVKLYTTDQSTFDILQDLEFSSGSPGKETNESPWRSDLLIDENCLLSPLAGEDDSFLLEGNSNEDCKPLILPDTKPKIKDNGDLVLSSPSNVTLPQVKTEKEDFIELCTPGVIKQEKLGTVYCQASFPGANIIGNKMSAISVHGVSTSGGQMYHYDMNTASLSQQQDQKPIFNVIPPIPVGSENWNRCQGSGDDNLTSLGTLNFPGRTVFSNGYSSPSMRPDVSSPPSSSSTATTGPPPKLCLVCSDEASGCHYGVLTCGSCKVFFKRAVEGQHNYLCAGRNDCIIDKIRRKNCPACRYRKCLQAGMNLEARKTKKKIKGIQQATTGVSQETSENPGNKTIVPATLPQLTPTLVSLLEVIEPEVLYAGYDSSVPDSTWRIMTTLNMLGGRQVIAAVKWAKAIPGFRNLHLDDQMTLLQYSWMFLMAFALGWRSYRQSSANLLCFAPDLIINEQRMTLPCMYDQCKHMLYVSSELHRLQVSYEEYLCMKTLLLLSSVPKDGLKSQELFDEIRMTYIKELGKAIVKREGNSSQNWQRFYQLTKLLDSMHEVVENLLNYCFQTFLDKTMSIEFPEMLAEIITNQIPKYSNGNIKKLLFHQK
Chain of Cytochrome P450 3A4 (Homo sapiens) (P08684 whole entry, looked up): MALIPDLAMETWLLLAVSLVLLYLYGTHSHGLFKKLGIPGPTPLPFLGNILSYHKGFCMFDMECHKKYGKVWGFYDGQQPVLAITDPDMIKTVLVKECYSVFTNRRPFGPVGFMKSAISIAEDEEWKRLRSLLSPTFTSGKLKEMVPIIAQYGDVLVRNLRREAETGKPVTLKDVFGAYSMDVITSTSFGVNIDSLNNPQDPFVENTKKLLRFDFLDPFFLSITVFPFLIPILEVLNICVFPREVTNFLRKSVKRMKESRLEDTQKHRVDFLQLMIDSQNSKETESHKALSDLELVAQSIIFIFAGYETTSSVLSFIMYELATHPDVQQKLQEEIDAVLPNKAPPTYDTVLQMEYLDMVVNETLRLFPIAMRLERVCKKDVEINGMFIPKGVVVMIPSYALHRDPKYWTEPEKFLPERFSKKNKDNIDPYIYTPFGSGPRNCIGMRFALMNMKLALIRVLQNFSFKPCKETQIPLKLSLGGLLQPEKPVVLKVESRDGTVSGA

SMILES | Potency [1] [µM] | activity change, negative = inhibition [2] [%] | activity change, negative = inhibition [3] | activity change, negative = inhibition [4] [%] | activity, negative = inhibition [5] [%] | Potency [6] [µM] | Potency [7] [µM] | Potency [8] | Potency [9] | Potency [3] | Potency [10] | Potency [11] | Potency [12]
CC(=O)O[C@H]1CC[C@@]2(C)[C@@H](CC[C@H]3[C@H]2CC(=O)[C@@]2(C)[C@@H]3C[C@H]3CC(C)=CC(=O)[C@H]32)C1 | > 11.4 | 5.01 | -9% [at 2.29 µM] | 22 | -1.11 | > 46 | > 9.22 | inactive | inactive |  |  |  | 
NCCSC[C@H](N)C(=O)O | > 11.4 | -5.07 |  | 6.39 | 6.75 | > 46 | > 9.22 | inactive | inactive | inactive | inactive |  | 
O=C(O)c1cscc1Cc1cccs1 | > 11.4 | -0.132 |  | -2.63 | 5.79 | > 46 | > 9.22 | inactive | inactive | inactive | inactive |  | 
OCCSCc1ccccc1 | > 11.4 | 2.72 |  | 3.48 | 4.23 | > 46 | > 9.22 | inactive | inactive | inactive |  |  | 
O=C(N/N=C\c1ccc2c(c1)CCC2)c1ccccc1O | > 11.4 | -5.97 |  | 20.6 | -2.26 | > 46 | > 9.22 | inactive | inactive | 2 µM (active) | inactive |  | 
CCOc1ccccc1/C=C(\C#N)C(N)=O | > 11.4 | 3.2 |  | -1.04 | 4.29 | > 46 | > 9.22 | inactive | inactive | 2 µM (active) | inactive |  | 
CN(C)CCOC(=O)c1ccc(N)cc1 | > 11.4 | 4.6 |  | -0.262 | -3.48 | > 46 | > 9.22 | inactive | inactive | inactive |  |  | 
Cc1c(Cl)c(S(N)(=O)=O)cc2c1=NC=NS=2(=O)O | > 11.4 | -1 | -9.6% [at 2.29 µM] | 4.9 | 1.77 | > 46 | > 9.22 | inactive | inactive |  | inactive |  | 
COc1c(NC(C)=O)c2ccccc2c2ccccc12 | > 11.4 | -1.26 |  | -6.36 | 1.8 | > 46 | > 9.22 | inactive | inactive | 0.398 µM (active) | inactive |  | 
C[C@@]1(CCOCc2ccccc2)NC(=O)NC1=O | > 11.4 | 7.73 |  | -2.8 | 8.58 | > 46 | > 9.22 | inactive | inactive | inactive |  |  | 
NCC(=O)N[C@H](CO)C(=O)O (HELM PEPTIDE1{G.[dS]}$$$$V2.0) | > 11.4 | 12.3 |  | -7.28 | 10.1 | > 46 | > 9.22 | inactive | inactive | inactive |  |  | 
O=[N+]([O-])c1ccccc1N=Nc1c(O)[nH]c2ccc(S(=O)(=O)O)cc12 | > 11.4 | -1.77 |  | 11 | -1.49 | > 46 | > 9.22 | inactive | inactive | 1 µM (active) |  |  | 
CC(C)c1ccc(/C=C2\C=C(c3ccc4ccccc4c3)OC2=O)cc1 | > 11.4 | -7.05 | -24.7% [at 2.29 µM] | -17 | 4.97 | > 46 | > 9.22 | inactive | inactive |  |  |  | 
NNC(=O)Cc1cccnc1 | > 11.4 | -8.16 |  | 7.3 | 3.84 | > 46 | > 9.22 | inactive | inactive | 0.631 µM (active) | inactive | 3.16 µM (active) | inactive
